Reference: the supplement of paper PMC11417369
± gives the standard deviation of the averaged measurements. Over roughly 25,000 sequences, “ln(normalized median fluorescence intensity)” has its median near 7.9; the highest 2% begin near 11. The sample as a whole holds a higher share of the highest values than the screen did.

Each sequence was assayed on PfAP2-I AP2 domain 3 (GST-tagged) (assay: gcPBM binding intensity (ln(normalized median fluorescence intensity)); higher = stronger DNA binding).
Procedure, shortened: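 Alexa488 anti-GST antibody, scanned at 488 nm, detected GST-tagged P. falciparum DNA-binding domains that had been expressed in E. coli and incubated for 1 h on an Agilent 4 × 180k array. The array carried primer-extended double-stranded 36-bp intergenic genomic probes and negative controls. Binding intensity is the highest Masliner-normalised natural-log median intensity across replicate spots of either orientation of each probe.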

Row | Sequence | gcPBM binding intensity (ln)
1 | CATTATCATGTTTTTTGTACTCATAATAAAAAGCAG [XGTACX_site2056] | 8.03 ± 0.21
2 | TATAAATACTAAAAAAGTACAAAATTTCATAAAAAA [XGTACX_site2709] | 7.82 ± 0.59
3 | TAACTTAATATTAATGCACACAATTTATATATATAT [CACACA_site3903] | 11.3 ± 0.38
4 | TTAGTTTATTGGTACTGTACTTTTTTTTTCTCCATT [XGTACX_site8618] | 8.02 ± 0.33
5 | GAAAGAAAATATTAAGTGCATATTTTAATGATACAA [GTGCAC_site9712] | 9.02 ± 0.2
6 | TAAATTTATGGACACACACACATATATATATATATA [CACACA_site4620] | 9.45 ± 0.35
7 | AAAATTTAATATAATGCACACATAAAAAAAAAAAAA [CACACA_site7923] | 11 ± 0.93
8 | TTTTTTGTTTGAATGGTGCATTTTGTAATTATATTT | 10.3 ± 0.41
9 | AGTACATTTTTTTTAATAGGAAAAAAAATATTTATT [TGCATGCA_negctrl_site575] | 7.66 ± 0.57
10 | ATCAAATTTGGACATGCATGTGTGTGTAAAACCATG [TGCATGCA_site309] | 8.52 ± 0.41
11 | TTTTGTTACTTTTATGTGCACTTATAAAACGAACTA [GTGCAC_site9551] | 11.3 ± 0.085
12 | TTATTAAATTCATAAGTGCATTTATGATTAATTTTT [GTGCAC_site9749] | 9.86
13 | TCGTGGTTTTAATAAGTGCGCAATTTAAATATTTTT | 9.31 ± 0.18
14 | GAATAAAAAAAAAAAAAAATTTATTTTATAATAAAA [CACACA_negctrl_site1514] | 7.24 ± 0.49
15 | ACATATTTCCAATAATGTACATACAAAATAAGAATG [XGTACX_site2659] | 7.82 ± 0.58
16 | ATAATCAACATTAGGTGTACAAAATATGTATGTTTT [XGTACX_site6696] | 8 ± 0.59
17 | AATAAAGAAGAAGAAAGTACACATTTCACAAAGGGG [XGTACX_site1308] | 8.23 ± 0.21
18 | TGAACATCATTTTTATGTACACACACATATACGTTG [XGTACX_site3864] | 7.96 ± 0.28
19 | TATAAGAGGATATATACACACAAAAATATGTACAGT [CACACA_site6885] | 7.92 ± 0.52
20 | TCTTTTTTTTTTATTTGTACTTATTTTTTTCAAAAA [XGTACX_site3403] | 8.24 ± 0.51
21 | TTCATTTTTTGCTTTCAACACACATACAATATATAT [CACACA_site9369] | 8.01 ± 0.49
22 | TTATAAAAAATTTTAGTGCATATATGATTTATATAT [GTGCAC_site9831] | 10.1 ± 0.33
23 | ACATTAAGACACATTGCACACGTGCACCCATAGAAA [CACACA_site8029] | 10.965 ± 0.007
24 | AATATAATATAATGCACACATAAACAAAAAAAAAAT [CACACA_site1304] | 10.9 ± 0.96

Row | Sequence | gcPBM binding intensity (ln)
25 | TTTTAAGGTGTGAAGGTGCAAAAAGGTAAATAGGAA | 11.2 ± 0.56
26 | TATATATTATATAAGAGTACATATAATTATAGTTTT [XGTACX_site5039] | 7.71 ± 0.52
27 | AGAATAATAAAATGGGTGCAATAGTTTTTTTTTTTT [GTGCAC_site9823] | 11.2 ± 0.44
28 | ATTATTTAAATGGATGCACACATGCATTAAATAAAA [CACACA_site5831] | 8.99 ± 0.82
29 | TACATTTTACTTGTTACACACATATAAAATTAACCA [CACACA_site2922] | 7.82 ± 0.5
30 | AATATTTTTCAATTTCATGTGCATTCATTGAAGTTA [CACACA_negctrl_site1232] | 8.76 ± 0.37
31 | CTATTATAATATTTTACACACCATGTAAAATATATA [CACACA_site3206] | 7.75 ± 0.39
32 | TTTATCATGAACAGAAGTACATTTATATCAATGTCT [XGTACX_site6470] | 7.5 ± 0.47
33 | CCTTTTTCTACTTTCTCACACATATTAAGAATTATA [CACACA_site5621] | 8.29 ± 0.51
34 | AATTCTTTACTATTCACACATATAAATATTCACTTT [CACACA_site4886] | 8 ± 0.7
35 | AAAATTATTTAGTAAGTGCAAAAAAAAAAAAAAAAA | 10.1 ± 0.23
36 | TGATTATAAAAGTAGGTGCTACAAAAATTACACATT [GTGCAC_site9530] | 8.7 ± 0.45
37 | TACAACAATTTTTGCACACACCAAAACATAAAATAA [CACACA_site4964] | 9.15 ± 0.22
38 | ATATATATTTTTTAAACACACACATAAATATTTGTG [CACACA_site8936] | 7.97 ± 0.38
39 | TAGATTATTATACTAGTGCAAATTATTTAAGAAAAA | 10 ± 0.34
40 | TGTAATATATGTATTGCACACCTATAACCATTATTT [CACACA_site8422] | 9.89 ± 0.3
41 | AATAAATAGATAAGCACACAAGCATATAGACATATA [CACACA_site222] | 7.72 ± 0.49
42 | ATTTATAATATTCAAGTGCATATATATTTTTTACTT | 9.57 ± 0.14
43 | AATACACATAATACATGTACTCACATTGTTATAACA [XGTACX_site4129] | 8.04 ± 0.53
44 | TTTTTTTTTTTTGTAGTGCAAATTAAAAATATATGT | 10.6 ± 0.53
45 | AGTTTCTATTTAGTGTGTACTTAAGAAAAATATCTC [XGTACX_site82] | 7.88 ± 0.4
46 | TTTTCTTTTTTTTTTGTGCACATAATATATAATTAT | 10.8 ± 0.14
47 | GAAAAGCAGATAAATGTGCACATATATGTTTGTATA | 9.71 ± 0.43
